Measured values taken from PubChem BioAssay (Tox21).
Inconclusive results are not listed. Activity calls are given as the source filed them. Unless noted, calls follow the shape of the dose curve; as a rule, active = well fitted curve in the direction sought with a large enough effect in the repeat runs; inconclusive = weak or mixed curves; inactive = no such curve, though single readings can be large; an effect the other way counts as inactive or inconclusive.

Legend:
[1] = target: Thyrotropin receptor (Homo sapiens) (UniProt P16473); assay: qHTS assay to identify small molecule antagonists of the thyroid stimulating hormone receptor (TSHR) signaling pathway (AID 1259385; calls by dose curve; also: nearly all actives have a fitted effect of over 20% in size)
In short: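 TSHR-HEK293 cells (800/well) plated 18 h, then compounds with Ro20-1724 and TSH at 1.5 ng/mL final, 30 min at room temperature. cAMP quantified by HTRF (cAMP-d2/anti-cAMP-cryptate, 1 h); 15 concentrations in triplicate.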

[2] = qHTS assay to identify small molecule agonists of the estrogen receptor alpha (ER-alpha) signaling pathway in the presence of an antagonist - cell viability counter screen (AID 1259386);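 also: cells exposed to compounds for 22 h at 37 °C before the viability read; nearly all actives have a fitted effect of over 30% in size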; also: potency is read from the fitted curve at half-maximal effect
In short: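 Using estrogen-depleted VM7Luc4E2 cells, the 15-concentration compound series was applied together with 10.0nM ICI-182,780 and incubated 22hr at 37C/5% CO2. Cell viability was then scored by CellTiter-Fluor.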

[3] = target: Progesterone receptor (Homo sapiens) (UniProt P06401); assay: qHTS assay to identify small molecule agonists of the progesterone receptor (PR) signaling pathway (AID 1346784; calls by dose curve; also: nearly all actives have a fitted effect of over 30% in size)
In short: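 Fluorescence from LiveBLAzer B/G FRET substrate cleavage (2 hr, RT) reported PR activation in PR-UAS-bla HEK 293T cells treated 16 hr at 37C/5% CO2 with compounds; medium contained 2% charcoal-stripped FBS.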

[4] = target: Progesterone receptor (Homo sapiens) (UniProt P06401); assay: qHTS assay to identify small molecule antagonists of the progesterone receptor (PR) signaling pathway (AID 1346795; active = well fitted inhibition curve with a large enough effect in the signal ratio in the repeat runs, not every such curve was filed as active; the % refers to the signal ratio)
In short: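 Fluorescence intensity measured 2 hr after adding beta-lactamase FRET substrate to PR-UAS-bla HEK293T cells that had been co-treated 16 hr with compound and 1 nM R5020 (final concentration) in 2% charcoal-stripped FBS.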

[5] = qHTS assay to identify small molecule antagonists of the progesterone receptor (PR) signaling pathway - cell viability counter screen (AID 1346798); also: nearly all actives have a fitted effect of over 50% in size; also: potency is read from the fitted curve at half-maximal effect
In short: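 CellTiter-Glo luminescence; PR-UAS-bla HEK293T, 3,000 cells/well; compound + R5020, 16 hr, 37C/5% CO2; 30 min RT before read.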

[6] = qHTS assay to identify small molecule agonists of the progesterone receptor (PR) signaling pathway - cell viability counter screen (AID 1346799; calls by dose curve; also: nearly all actives have a fitted effect of over 45% in size; also: potency is read from the fitted curve at half-maximal effect)
In short: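 In parallel with the beta-lactamase readout, cytotoxicity toward PR-UAS-bla HEK293T cells was measured by CellTiter-Glo luminescence following 16 hr compound incubation in 2% charcoal-stripped FBS medium.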

[7] = qHTS assay to identify small molecule antagonists of the TGF-beta/Smad signaling pathway - cell viability counter screen (AID 1346824); also: nearly all actives have a fitted effect of over 50% in size
In short: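 SBE-bla HEK 293T cells, incubated overnight, then compound plus 0.25 ng/mL TGF-beta1 (stock added) for 5 hr at 37 C. Viability was read in the same wells by CellTiter-Glo luminescence after 30 min at room temperature.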

[8] = qHTS assay to identify small molecule agonists of the TGF-beta/Smad signaling pathway (AID 1346859; active = well fitted activation curve with a large enough effect in the signal ratio in the repeat runs, not every such curve was filed as active; the % refers to the signal ratio; also: series mostly up to about 77 µM)
In short: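 After overnight seeding, SBE-bla HEK 293T cells are dosed with compounds in DMSO and kept 5 hr at 37 C, 5% CO2. LiveBLAzer-type FRET substrate is then applied for 2 hr at room temperature.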

[9] = Human pregnane X receptor (PXR) small molecule agonists, qHTS cell viability counter screen (AID 1346977); also: nearly all actives have a fitted effect of over 50% in size
In short: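 Viability counter screen: CellTiter-Fluor signal in PXR-Luc HepG2 cells, 24hr compound exposure, 37C, 5% CO2.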

[10] = Caspase-3/7 induction in HepG2 cells by small molecules, qHTS assay (AID 1346978); also: nearly all actives have a fitted effect of over 15% in size
In short: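 Wild-type HepG2 cells, 2,000/well, settled 5 hr at 37 C and 5% CO2, then compound-treated for 17 hr; caspase-3/7 activity read by luminescent Caspase-Glo 3/7 after 30 min at room temperature.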

[11] = Caspase-3/7 induction in CHO-K1 cells by small molecules, qHTS cell viability counter screen (AID 1346979); also: nearly all actives have a fitted effect of over 35% in size; also: potency is read from the fitted curve at half-maximal effect
In short: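 Viability readout by fluorescence (CellTiter-Fluor) on wild-type CHO-K1 cells exposed for 16hr at 37C and 5% CO2 to compounds delivered in DMSO; reagent incubated 1hr before reading.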

[12] = Caspase-3/7 induction in CHO-K1 cells by small molecules, qHTS assay (AID 1346980); also: nearly all actives have a fitted effect of over 15% in size
In short: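 Wild-type CHO-K1 cells exposed to compounds for 17hr at 37 C, 5% CO2. Caspase-3/7 activity then measured by Caspase-Glo 3/7 luminescence after 30min at room temperature.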

[13] = Caspase-3/7 induction in HepG2 cells by small molecules, qHTS cell viability counter screen (AID 1346981); also: nearly all actives have a fitted effect of over 30% in size; also: potency is read from the fitted curve at half-maximal effect
In short: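 After a 5-hr attachment period at 37 C and 5% CO2, wild-type HepG2 cells received compounds in DMSO. Sixteen hours later CellTiter-Fluor was dispensed and the fluorescent signal quantified after a further hour.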

[14] = target: Nuclear receptor subfamily 1 group I member 2 (Homo sapiens) (UniProt O75469); assay: Human pregnane X receptor (PXR) small molecule agonists, qHTS assay (AID 1346982); also: nearly all actives have a fitted effect of over 35% in size; also: potency is read from the fitted curve at half-maximal effect
In short: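 Tox21 qHTS; PXR-Luc HepG2; compounds pinned from DMSO; 24 hr, 37 C; ONE-Glo luciferase detection, 30 min room temperature.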

[15] = qHTS assay to identify small molecule agonists of the TGF-beta/Smad signaling pathway - cell viability counter screen (AID 1346829); also: nearly all actives have a fitted effect of over 45% in size; also: potency is read from the fitted curve at half-maximal effect
In short: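 In parallel with the Smad reporter read, viability of HEK 293T cells stably carrying SBE-bla is quantified by ATP luminescence following 5 hr compound treatment.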

[16] = target: Thyrotropin-releasing hormone receptor (Homo sapiens) (UniProt P34981); assay: qHTS assay to identify small molecule antagonists of the thyrotropin-releasing hormone receptor (TRHR) signaling pathway (AID 1346877; active = well fitted inhibition curve with a large enough effect in the repeat runs, not every such curve was filed as active; also: series mostly up to about 51 µM)
In short: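 Calcium signal in dye-loaded TRHR/HEK293 cells; compounds added 5 min before TRH (1 nM final); fluorescence monitored 3 min at 1 s steps.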

[17] = target: Thyrotropin-releasing hormone receptor (Homo sapiens) (UniProt P34981); assay: qHTS assay to identify small molecule agonists of the thyrotropin-releasing hormone receptor (TRHR) signaling pathway (AID 1346891; calls by dose curve;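 also: HEK293 cells expressing TRHR with calcium dye readout; series mostly up to about 58 µM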)
In short: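 Compounds were tested as agonists at 15 concentrations, in triplicate, on TRHR-Hek293 cells; calcium-sensitive dye fluorescence was recorded for 3 min following addition.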

[18] = target: Nuclear receptor subfamily 1 group I member 2 (Rattus norvegicus) (UniProt Q9R1A7); assay: Rat pregnane X receptor (rPXR) activation by small molecules, qHTS assay (AID 1346983); conditions: rPXR luciferase reporter cells, One-Glo luminescence, 24 h; max activation: stronger effect = higher value; also: nearly all actives have a fitted effect of over 20% in size
In short: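 Cell-based rPXR activation assay: rPXR cells, 2,000 per well, rested 5hr at 37 C, then exposed to compounds in DMSO for 24 hr at 37 C. Luciferase activity read by One-Glo luminescence after 30 min at room temperature.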

[19] = target: Nuclear receptor subfamily 1 group I member 2 (Homo sapiens) (UniProt O75469); assay: CYP3A4 induction through human pregnane X receptor (PXR) by small molecules, qHTS assay (AID 1346984); also: nearly all actives have a fitted effect of over 40% in size; also: potency is read from the fitted curve at half-maximal effect
In short: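 Cells (DPX-2; HepG2 with PXR element plus CYP3A4-promoter luciferase) settled 5hr, then were treated 24hr at 37C. A 3hr, 3uM-final Luciferin-IPA step preceded luminescence measurement with One-Glo.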

[20] = target: Nuclear receptor subfamily 1 group I member 2 (Homo sapiens) (UniProt O75469); assay: Human pregnane X receptor (PXR) activation by small molecules, qHTS assay (AID 1346985); also: nearly all actives have a fitted effect of over 40% in size; also: potency is read from the fitted curve at half-maximal effect
In short: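 DPX-2 cells (HepG2 co-transfected with a PXR response element and a CYP3A4-promoter luciferase construct) were seeded at 2,000 per well, rested 5 hr at 37C, then exposed to DMSO-dissolved compounds for 24 hr. Activation was read as luciferase luminescence.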
% is scaled to controls: 0 for no effect and ±100 for the full control effect.

Sequence of Nuclear receptor subfamily 1 group I member 2 (Rattus norvegicus) (Q9R1A7 whole entry, looked up): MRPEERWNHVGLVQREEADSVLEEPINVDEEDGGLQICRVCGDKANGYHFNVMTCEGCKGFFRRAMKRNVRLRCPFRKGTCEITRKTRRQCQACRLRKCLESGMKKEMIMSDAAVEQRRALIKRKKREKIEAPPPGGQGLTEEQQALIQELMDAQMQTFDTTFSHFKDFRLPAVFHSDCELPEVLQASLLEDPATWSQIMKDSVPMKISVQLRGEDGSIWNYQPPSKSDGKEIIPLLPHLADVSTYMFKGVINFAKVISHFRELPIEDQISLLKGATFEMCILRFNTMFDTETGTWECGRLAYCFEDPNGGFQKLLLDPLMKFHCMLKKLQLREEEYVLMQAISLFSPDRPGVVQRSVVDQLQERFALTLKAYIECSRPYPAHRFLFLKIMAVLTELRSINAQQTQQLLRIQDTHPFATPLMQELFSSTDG
Sequence of Thyrotropin receptor (Homo sapiens) (P16473 whole entry, looked up): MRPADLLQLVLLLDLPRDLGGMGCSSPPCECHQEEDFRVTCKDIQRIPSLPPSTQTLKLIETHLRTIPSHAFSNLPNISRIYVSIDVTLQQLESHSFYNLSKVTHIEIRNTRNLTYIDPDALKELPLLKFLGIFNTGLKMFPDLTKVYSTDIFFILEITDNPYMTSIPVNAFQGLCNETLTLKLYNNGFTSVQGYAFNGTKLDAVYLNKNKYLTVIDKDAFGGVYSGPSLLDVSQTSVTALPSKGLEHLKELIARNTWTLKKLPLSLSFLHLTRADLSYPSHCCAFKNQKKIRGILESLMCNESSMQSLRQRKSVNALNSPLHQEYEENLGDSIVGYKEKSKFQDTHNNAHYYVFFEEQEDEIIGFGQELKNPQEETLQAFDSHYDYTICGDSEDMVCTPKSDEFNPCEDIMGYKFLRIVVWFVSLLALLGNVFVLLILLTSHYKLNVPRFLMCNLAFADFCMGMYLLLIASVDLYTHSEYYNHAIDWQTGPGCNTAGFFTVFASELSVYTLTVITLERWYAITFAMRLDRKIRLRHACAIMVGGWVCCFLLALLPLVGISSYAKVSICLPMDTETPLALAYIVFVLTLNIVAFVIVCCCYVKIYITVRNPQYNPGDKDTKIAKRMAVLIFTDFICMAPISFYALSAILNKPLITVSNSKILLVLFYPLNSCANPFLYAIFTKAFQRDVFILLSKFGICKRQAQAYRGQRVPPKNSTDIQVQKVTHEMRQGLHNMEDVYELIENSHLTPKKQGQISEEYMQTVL
Sequence of Thyrotropin-releasing hormone receptor (Homo sapiens) (P34981 whole entry, looked up): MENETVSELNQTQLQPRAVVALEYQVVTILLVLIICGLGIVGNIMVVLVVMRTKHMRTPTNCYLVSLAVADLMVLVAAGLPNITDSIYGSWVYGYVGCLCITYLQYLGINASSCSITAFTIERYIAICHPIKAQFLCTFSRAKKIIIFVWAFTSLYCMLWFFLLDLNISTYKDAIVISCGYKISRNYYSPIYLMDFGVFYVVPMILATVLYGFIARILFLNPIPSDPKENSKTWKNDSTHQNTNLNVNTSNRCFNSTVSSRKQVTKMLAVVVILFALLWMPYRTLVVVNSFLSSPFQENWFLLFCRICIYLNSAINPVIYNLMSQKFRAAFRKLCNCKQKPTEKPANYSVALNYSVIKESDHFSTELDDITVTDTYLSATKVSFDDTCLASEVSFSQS
Sequence of Nuclear receptor subfamily 1 group I member 2 (Homo sapiens) (O75469 whole entry, looked up): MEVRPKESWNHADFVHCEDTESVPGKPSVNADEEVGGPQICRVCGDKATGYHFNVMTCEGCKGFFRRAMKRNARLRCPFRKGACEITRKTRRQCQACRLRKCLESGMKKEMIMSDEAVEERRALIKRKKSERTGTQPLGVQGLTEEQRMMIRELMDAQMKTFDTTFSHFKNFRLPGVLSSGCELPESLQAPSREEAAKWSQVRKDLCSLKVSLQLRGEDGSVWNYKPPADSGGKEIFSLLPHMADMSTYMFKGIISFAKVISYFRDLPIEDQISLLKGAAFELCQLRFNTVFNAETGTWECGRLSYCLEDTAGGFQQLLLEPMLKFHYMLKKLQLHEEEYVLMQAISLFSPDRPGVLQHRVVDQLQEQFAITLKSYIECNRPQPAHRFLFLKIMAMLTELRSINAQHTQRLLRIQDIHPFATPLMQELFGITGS
Sequence of Progesterone receptor (Homo sapiens) (P06401 whole entry, looked up): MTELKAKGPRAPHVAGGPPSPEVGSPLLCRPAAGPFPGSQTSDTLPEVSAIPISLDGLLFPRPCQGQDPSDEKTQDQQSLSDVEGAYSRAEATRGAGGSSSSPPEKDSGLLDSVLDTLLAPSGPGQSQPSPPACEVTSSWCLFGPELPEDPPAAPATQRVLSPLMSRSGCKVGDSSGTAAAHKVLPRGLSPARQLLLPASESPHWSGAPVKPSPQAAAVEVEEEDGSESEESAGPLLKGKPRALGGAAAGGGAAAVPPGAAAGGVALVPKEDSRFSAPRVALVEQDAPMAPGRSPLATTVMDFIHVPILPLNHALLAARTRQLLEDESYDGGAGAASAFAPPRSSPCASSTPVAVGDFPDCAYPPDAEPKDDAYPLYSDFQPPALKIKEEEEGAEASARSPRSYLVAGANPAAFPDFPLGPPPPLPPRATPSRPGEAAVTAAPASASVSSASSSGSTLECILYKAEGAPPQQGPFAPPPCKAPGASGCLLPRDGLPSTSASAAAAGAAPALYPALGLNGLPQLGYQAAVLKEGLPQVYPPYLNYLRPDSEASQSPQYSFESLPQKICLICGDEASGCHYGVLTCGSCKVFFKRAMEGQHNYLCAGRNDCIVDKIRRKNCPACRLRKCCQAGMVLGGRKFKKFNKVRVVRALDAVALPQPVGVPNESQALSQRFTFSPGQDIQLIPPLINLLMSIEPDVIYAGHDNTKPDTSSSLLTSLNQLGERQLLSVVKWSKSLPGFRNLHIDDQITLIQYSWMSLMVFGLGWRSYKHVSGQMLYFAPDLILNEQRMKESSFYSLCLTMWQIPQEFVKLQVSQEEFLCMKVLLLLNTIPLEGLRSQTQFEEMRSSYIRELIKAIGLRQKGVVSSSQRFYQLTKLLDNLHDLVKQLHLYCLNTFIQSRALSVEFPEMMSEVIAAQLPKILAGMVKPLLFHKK

CC(=O)NCCO
inactive: Potency [1] | Potency [2] | Potency [3] | Potency [4] | Potency [5] | Potency [6] | outcome [7] | Potency [8] | Potency [9] | Potency [10] | Potency [11] | outcome [12] | Potency [13] | Potency [14]

CC1CCC(C(C)CS)CC1S (centres undefined)
inactive: Potency [1] | Potency [2] | Potency [3] | Potency [4] | Potency [5] | Potency [6] | outcome [16] | Potency [9] | Potency [10] | Potency [11] | outcome [12] | Potency [14]
active: Potency [15] 54.9 µM

O=C(O)c1ccc(O)cc1O
inactive: Potency [1] | Potency [2] | Potency [3] | Potency [4] | Potency [5] | Potency [6] | Potency [15] | Potency [8] | outcome [16] | outcome [17] | Potency [9] | Potency [10] | Potency [11] | outcome [12] | Potency [13] | Potency [14]

O=P(O)(O)Oc1ccccc1
inactive: Potency [1] | Potency [2] | Potency [3] | Potency [4] | Potency [6] | outcome [7] | Potency [15] | Potency [8] | outcome [16] | Potency [9] | Potency [10] | outcome [12] | Potency [13] | Potency [14]

CC(=O)NNC(C)=O
inactive: Potency [1] | Potency [2] | Potency [3] | Potency [4] | Potency [6] | outcome [7] | Potency [15] | Potency [8] | outcome [16] | outcome [17] | Potency [9] | Potency [10] | Potency [11] | outcome [12] | Potency [13] | Potency [14]

C=CC(=O)O
inactive: Potency [1] | Potency [2] | Potency [3] | Potency [4] | Potency [5] | outcome [7] | Potency [15] | Potency [8] | Potency [9] | Potency [10] | Potency [11] | outcome [12] | Potency [13] | Potency [14] | max activation [18] -1.96% | Potency [19] | Potency [20]

CCCCCCC(CO)CCCC (centres undefined)
inactive: Potency [1] | Potency [2] | Potency [3] | Potency [4] | Potency [5] | Potency [6] | Potency [15] | Potency [8] | outcome [16] | outcome [17] | Potency [9] | Potency [10] | Potency [11] | outcome [12] | Potency [13] | Potency [14]

CCCCCCCC(=O)OCCCCCC
inactive: Potency [1] | Potency [2] | Potency [3] | Potency [4] | Potency [6] | outcome [7] | Potency [15] | Potency [8] | outcome [16] | outcome [17] | Potency [9] | Potency [10] | Potency [11] | outcome [12] | Potency [14]

CCCCCCCCCCCCCCCCCC(=O)OCC(CC)CCCC (centres undefined)
inactive: Potency [1] | Potency [2] | Potency [3] | Potency [4] | Potency [5] | Potency [6] | outcome [7] | Potency [8] | Potency [9] | Potency [10] | Potency [11] | outcome [12] | Potency [13] | Potency [14]

CCN(CC)CCOc1ccccc1C(=O)CCc1ccccc1
active: Potency [5] 11.9 µM | Potency [6] 9.44 µM | Potency [14] 26.6 µM | Potency [19] 14.1 µM | Potency [20] 15.8 µM
inactive: Potency [1] | Potency [2] | Potency [3] | Potency [4] | outcome [7] | Potency [8] | outcome [16] | outcome [17] | Potency [10] | outcome [12] | Potency [13] | max activation [18] 4.09%

O=C(O)/C=C/c1ccc(O)c(O)c1
inactive: Potency [1] | Potency [2] | Potency [3] | Potency [4] | Potency [6] | outcome [7] | Potency [15] | Potency [8] | outcome [16] | outcome [17] | Potency [9] | Potency [10] | Potency [11] | outcome [12] | Potency [14]

CC[C@H]1OC(=O)[C@H](C)[C@@H](O[C@H]2C[C@@](C)(OC)[C@@H](O)[C@H](C)O2)[C@H](C)[C@@H](O[C@@H]2O[C@H](C)C[C@H](N(C)C)[C@H]2O)[C@](C)(O)C[C@@H](C)/C(=N\OCOCCOC)[C@H](C)[C@@H](O)[C@]1(C)O
inactive: Potency [1] | Potency [3] | Potency [4] | Potency [5] | outcome [7] | Potency [15] | Potency [8] | Potency [10] | outcome [12] | max activation [18] 0.558% | Potency [19] | Potency [20]
active: Potency [2] 7.19 µM | Potency [11] 28.6 µM | Potency [13] 25.5 µM

CNCc1ccc(NC(=O)c2c[nH]c3c2C(=O)CCC3)cc1
inactive: Potency [1] | Potency [2] | Potency [3] | Potency [4] | Potency [5] | outcome [7] | Potency [15] | Potency [8] | outcome [16] | outcome [17] | Potency [10] | Potency [11] | outcome [12] | Potency [13]
active: Potency [14] 1.09 µM

C1=CCC2CC=CC2C1 (centres undefined)
active: Potency [14] 54.4 µM
inactive: Potency [1] | Potency [2] | Potency [3] | Potency [4] | Potency [6] | outcome [7] | Potency [15] | Potency [8] | outcome [16] | outcome [17] | Potency [9] | Potency [10] | Potency [11] | outcome [12]

CCC(C)(C)C(=O)O
inactive: Potency [1] | Potency [2] | Potency [3] | Potency [4] | Potency [5] | Potency [6] | Potency [15] | Potency [8] | outcome [16] | outcome [17] | Potency [9] | Potency [10] | Potency [11] | outcome [12] | Potency [14]

CNc1c2c(nn1C)CCCC2
inactive: Potency [1] | Potency [2] | Potency [3] | Potency [4] | Potency [5] | Potency [6] | outcome [7] | Potency [8] | outcome [16] | outcome [17] | Potency [9] | Potency [10] | outcome [12] | Potency [13] | Potency [14] | max activation [18] -2.75% | Potency [19] | Potency [20]

COC1CCC=CO1 (centres undefined)
inactive: Potency [1] | Potency [2] | Potency [3] | Potency [4] | Potency [5] | Potency [6] | outcome [7] | Potency [8] | Potency [9] | Potency [10] | Potency [11] | outcome [12] | Potency [13] | Potency [14]
